SARS PLP yeast – SARS-CoV PLP inhibition in yeast | S. cerevisiae expressing SARS-CoV PLpro, growth rescue | Potency, µM (top dose mostly 32.9 µM), without a hit: top-dose activity, positive = growth rescue, usual class: activators | 0.19% of 330,000 active; also: potency is read from the fitted curve at half-maximal effect; 0% is about no effect; nearly all actives have a fitted effect of over 55% in size
NS1 inh – blocks influenza NS1 protein function; Potency, µM (series often up to 46.1 µM), without a hit: top-dose activity, positive = more growth; 0.4% of 270,000 active; AID 2326; also: potency is read from the fitted curve at half-maximal effect; actives are rising curves; nearly all actives have a fitted effect of over 50% in size
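Growth recovery, yeast-based: influenza A NS1 expressed in S. cerevisiae causes slow growth, and suppressors are detected by OD600. The parent strain without NS1 is used as positive control.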
Cycloheximide cs – counter-screen for Shiga toxin inhibitors: cycloheximide protein synthesis inhibition | 12% of 300,000 active | max response, % | cell reporter, cycloheximide protein synthesis inhibition counterscreen; in the data active = max response mostly above about 13%, no sharp cut-off; inactive = mostly below about 14%; also: read at 38.3 µM for the half of the compounds with a filed dose; 0% is about no effect
Pf growth 96h – inhibits malaria parasite growth, 96 h; AID 504834; P. falciparum luciferase reporter growth, 96 h; 6.9% of 320,000 active; Potency, µM (highest dose often 28.7 µM), without a hit: at the top dose activity change, negative = inhibition, usual class: inhibitors; active = well fitted inhibition curve with a large enough effect; inconclusive = small, poorly fitted or top-dose-only effect, or another doubt; inactive = no such curve, though single readings can be large or run the other way; also: potency is read from the fitted curve at half-maximal effect; % is scaled to controls: 0 for no effect and ±100 for the full control effect
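Infected RBCs, 2% Hct / 0.05% parasitemia final; luciferase-reporter P. falciparum; cpd 96 h, 37 C, 5% CO2; luciferase detection reagent; luminescence.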
Pf growth 48h – inhibits P. falciparum growth in the first generation, 48 h; P. falciparum luciferase growth in erythrocytes, 48 h; Potency, µM (top dose mostly 28.7 µM), inactives show at the top dose activity change, negative = inhibition, usual class: inhibitors; 5.9% of 310,000 active; AID 504832; active = well fitted inhibition curve with a large enough effect; inconclusive = small, poorly fitted or top-dose-only effect, or another doubt; inactive = no such curve, though single readings can be large or run the other way; also: potency is read from the fitted curve at half-maximal effect; % is scaled to controls: 0 for no effect and ±100 for the full control effect
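Luciferase-expressing P. falciparum in infected erythrocytes (2% hematocrit, 0.1% parasitemia final) in RPMI 1640/0.5% Albumax were exposed to compound for 48 hours at 37 C, 5% CO2; growth read as luminescence.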
Shiga toxin inh – inhibitors of Shiga toxin in Vero cells; 9.2% of 290,000 active; Vero cells, Shiga toxin protein synthesis inhibition reporter; inhibition, % at 38.7 µM; AID 2315; in the data active = inhibition mostly above about 28%, no sharp cut-off; inactive = mostly below about 43%; also: 0% is about no effect
* marks the source's active call; other numbers are inactive results; ? = inconclusive; . = no result shown; + = active, no number; [ ] = another dose, or the depositor's remark. Sampled rows, rich in hits. Any-hit rate of the full collection: about 21%. Unless noted, calls follow the shape of the full dose curve.

SMILES	SARS PLP yeast	NS1 inh	Cycloheximide cs	Pf growth 96h	Pf growth 48h	Shiga toxin inh
O=C(NC1CCCCC1)C(=S)N1CCOCC1	-1%	5%	-6	-16%	37%	-10
CN(C)Cc1nsc(N(C)C)n1	.	-1%	.	.	.	.
O=C(c1cc2ccccc2o1)N1CCN(S(=O)(=O)c2ccc(F)c(F)c2F)CC1	1%	.	.	10µM*	8.3µM*	.
COc1ccc(CCC(C)NCCc2ccc(Cl)cc2Cl)cc1 (stereo not drawn)	.	-17%	-9	-14%	?	-9
CN(Cc1ccccc1)C(=O)c1ccccc1N(C)S(=O)(=O)c1ccccc1	-5%	.	.	?	-12%	.
CN(CC(=O)Nc1cccc(F)c1)C(=O)CC1CC2CCC1C2 (stereo not drawn)	-3%	3%	-2	?	?	-3
CCOC(=O)N1CCC(N2C(=O)c3ccccc3C2Nc2cc(OC)c(OC)c(OC)c2)CC1 (stereo not drawn)	-3%	-2%	-3	?	?	-2
O=C(NCCCc1nc2ccccc2[nH]1)c1ccco1	4%	6%	6	9.3µM*	27%	3
S=C(NNC(=S)Nc1ccccc1)Nc1ccccc1	0%	-40%	42*	73%	45%	56*
Cc1[nH]nc2c1C(c1ccc(-c3ccc(Cl)cc3)o1)C(C#N)=C(N)O2 (stereo not drawn)	-22%	-22%	15	?	5%	20
CC(C)C/C(O)=C/c1nc2cc(Cl)ccc2oc1=O	-37%	-21%	4	?	?	25
Cc1cc(C)n(S(=O)(=O)/C=C/c2ccccc2)n1	0%	-49%	11	9%[5.75 µM]	-21%	17
CSCCC(NC(=O)OC(C)(C)C)C(=O)Oc1ccc2c(=O)c(-c3ccc4c(c3)OCCO4)coc2c1 (stereo not drawn)	-3%	-44%	36*	?	402%	83*
O=S(=O)(c1ccccc1)c1nnn2c1nc(NC1CCN(Cc3ccccc3)CC1)c1cc(Cl)ccc12	-6%	11%	7	1%	0.66µM*	-5
COc1ccc(C/C(C)=N/NC(=S)Nc2ccc(Cl)cc2)cc1	2%	-1%	-2	32%	35%	1
O=C(O)[C@@H]1CCCN1C(=O)c1ccccc1N1C(=O)[C@@H]2Cc3c([nH]c4ccccc34)C(c3cccc(Cl)c3)N2C1=O (stereo partly drawn)	4%	?	-3	10µM*	?	-2
O=C1NC(c2cccnc2)Nc2sc3c(c21)CCCC3 (stereo not drawn)	-29%	11%	33*	76%	105%	61*
N#Cc1ccc(N2Cc3ccccc3C2=NC(=O)c2cccnc2Cl)cc1	-4%	-8%	25*	32%	63%	+
O=C(Oc1cccc2cccnc12)c1cccs1	-37%	-148%	21*	?	?	41
CCOC(=O)N1CCC(N2C(=O)c3ccccc3C2Nc2cc(Cl)c(OC)cc2OC)CC1 (stereo not drawn)	1%	-25%	-3	?	13µM*	-15
Cc1ccc(Cl)cc1N1CCN(C(c2cccnc2)c2nnnn2C2CCCCC2)CC1 (stereo not drawn)	-1%	-52%	-4	68%	?	-10
CCN1C(=O)/C(=C\c2cn(CCC#N)nc2-c2ccc(F)cc2)SC1=S	-3%	1%	-2	0%	?	-1
COc1ccc(C2NN=C(c3ccc(C)cc3)S2)cc1 (stereo not drawn)	-1%	-3%	57*	22%	145%	106*
COc1ccc2c(CC#N)c[nH]c2c1	-8%	-4%	4	.	-12%	-21
O=C(CN1CCN(Cc2ccccc2F)C1=O)NCc1ccco1	4%	4%	-4	13µM*	.	-7
SMILES	SARS PLP yeast	NS1 inh	Cycloheximide cs	Pf growth 96h	Pf growth 48h	Shiga toxin inh
CCOc1ccc(-c2nc(CSc3nnc(N)s3)cs2)cc1OC	-1%	-4%	33*	.	25%	85*
COC(=O)c1ccc(CN2CCCC(CNC(=O)Cc3ccc(OC)cc3)C2)cc1 (stereo not drawn)	-3%	13%	1	?	21%	-4
O=c1c2c3c(sc2nc2n1CCCC2)CCCC3	-75%	-30%	19*	-96%	28%	42*
Cc1ccc(NC(=O)CN(C)C(=O)c2cc(-c3ccco3)nc3ccccc23)cc1	2%	.	.	?	10µM*	.
COc1cccc(CNc2cc(C)ccn2)c1O	3%	11%	39*	?	-22%	51*
COc1ccc(CN2C(=O)c3cccnc3C2=O)cc1S(=O)(=O)NC1CCCCC1	-2%	-5%	6	13µM*	22%	-8
O=C(Nc1ccccc1F)NC1CCCc2ccccc21 (stereo not drawn)	-3%	-3%	12	?	?	34*
COc1cc(C(=O)NC(=S)N(CCc2ccccc2)CCc2ccccc2)cc(OC)c1OC	?	22%	1	12µM*	10µM*	-7
CC1=C(C(=O)OC(C)C)C(c2cccs2)C(C(=O)OC(C)C)=C(C)N1	17%	-9%	-1	?	13µM*	-5
CCCCCc1nc2c(c(=O)c3ccccc3n2C)c(=O)n1C1CCCCCC1	-3%	0%	-5	12µM*	?	-10
CCn1nnnc1SCC(=O)Nc1ccc(OCc2ccccc2)cc1	3%	5%	-2	13%	-27%	12
CCCCN(C)CCNC(=O)C(NC(=O)C1CCC(C)CC1)C(C)C (stereo not drawn)	2%	.	-4	19%	-7%	9
Cc1nn(-c2ccccn2)c(C)c1Oc1ccccc1O	10%	-11%	9	2.6µM*	.	20
CN1CCN(/N=C/c2nc(-c3ccccc3)n3ccccc23)CC1	6%	12%	3	171%	136%	41*
O=c1[nH]c(=S)[nH]c(O)c1N=Nc1ccc(-c2ccccc2)cc1[N+](=O)[O-]	-5%	.	17*	235%	27%	58*
CCN1CCN(Cc2ccc(NC(=O)Nc3ccccc3OC)cc2)CC1	0%	-7%	35*	-11%	45%	10*
C/C(=N\NC(=S)NC1CCCCC1)c1ccc(OC(F)F)cc1OC(F)F	0%	19%	16	?	?	35
N#CCCN(Cc1ccccc1)C(=O)c1cccs1	0%	12%	5	-8%	?	3
CCOc1ccc(NC(=O)C(=O)NCC2CCCN2CC)cc1 (stereo not drawn)	-2%	3%	1	52%	34%	-4
O=C(Nc1cccnc1Cl)c1ccc(=O)oc1	-1%	-4%	1	57%	33%	-7
Cc1ccc(OC(C)C(=O)Nc2ccc(F)cc2)c([N+](=O)[O-])n1 (stereo not drawn)	4%	.	.	24%	-28%	.
COc1ccc(-n2nc(C(=O)NCC(=O)N3CCCCC3)c3ccccc3c2=O)c(OC)c1	-3%	-16%	18*	?	21%	33
CCOc1cc(N2CCOCC2)c(OCC)cc1NC(=O)CN1CCSC1=O	-8%	.	.	29%	26%	.

Screening results as filed in PubChem BioAssay.
